“And” between values parts separate entries of the source, which are not always exact repeats. Identical values can stand only once. Records with an inconclusive call do not appear. The source made the active and inactive calls. The call rests on the fitted dose curve; in most records, active means well fitted curve in the direction sought with a large enough effect; inconclusive means small, poorly fitted or top-dose-only effect, or another doubt; inactive means no such curve, though single readings can be large; an effect the other way counts as inactive or inconclusive.
Tests used:
[1] = qHTS of pediatric cancer cell lines to identify multiple opportunities for drug repurposing: Primary screen for TC32 cells (AID 1347089); further: nearly all actives have a fitted effect of over 60% in size
Summary of the method: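 qHTS, TC32, 48 h drug treatment, CellTiter-Glo luminescence as a proxy for metabolically active cells; primary top concentration 46 µM (MIPE 11-pt, NPC 8-pt); confirmatory 11-pt.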

[2] = qHTS of pediatric cancer cell lines to identify multiple opportunities for drug repurposing: Primary screen for SJ-GBM2 cells (AID 1347091)
Summary of the method: (§1)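 Cell viability, CellTiter-Glo luminescence; 500-1,000 cells/well, 8- or 11-point titration, 48 h compound exposure at 37 degrees C, 5% CO2. Controls: DMSO neutral, bortezomib 2.3 µM final as positive.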

[3] = qHTS of pediatric cancer cell lines to identify multiple opportunities for drug repurposing: Primary screen for A673 cells (AID 1347092); further: nearly all actives have a fitted effect of over 45% in size
Summary of the method: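 Luminescence from CellTiter-Glo, taken after 15 min at room temperature, served as the proxy for metabolically active cells following 48 h treatment. Both potency and efficacy were taken from curves fitted to the titration data.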

[4] = qHTS of pediatric cancer cell lines to identify multiple opportunities for drug repurposing: Primary screen for SK-N-MC cells (AID 1347093)
Summary of the method: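 Metabolically active cells were quantified by ATP-dependent luminescence (CellTiter-Glo, 15 min at room temperature) following 48 h treatment. Cells had been plated at 500-1,000 per well and settled for 5 h beforehand.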

[5] = qHTS of pediatric cancer cell lines to identify multiple opportunities for drug repurposing: Primary screen for BT-37 cells (AID 1347094)
Summary of the method: (§2)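 Quantitative HTS format: each compound titrated (MIPE 11 points from 0.78 nM, NPC 8 points from 0.59 nM) onto cells plated 5 hours earlier. After 48 h at 37 degrees C, CellTiter-Glo luminescence was recorded.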

[6] = qHTS of pediatric cancer cell lines to identify multiple opportunities for drug repurposing: Primary screen for NB-EBc1 cells (AID 1347095)
Summary of the method: as §2

[7] = qHTS of pediatric cancer cell lines to identify multiple opportunities for drug repurposing: Primary screen for U-2 OS cells (AID 1347096); further: nearly all actives have a fitted effect of over 50% in size
Summary of the method: (§3)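 Cells (500-1,000/well) rested 5 h, then received compounds for 48 h; metabolically active cells were measured by CellTiter-Glo luminescence. Final concentrations spanned up to 46 µM (MIPE, 11-point) or 0.59 nM-46 µM (NPC, 8-point) in primary screens, 11-point in follow-ups.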

[8] = qHTS of pediatric cancer cell lines to identify multiple opportunities for drug repurposing: Primary screen for Saos-2 cells (AID 1347097); further: nearly all actives have a fitted effect of over 40% in size
Summary of the method: as §2

[9] = qHTS of pediatric cancer cell lines to identify multiple opportunities for drug repurposing: Primary screen for NB1643 cells (AID 1347099); further: nearly all actives have a fitted effect of over 50% in size
Summary of the method: as §2

[10] = qHTS of pediatric cancer cell lines to identify multiple opportunities for drug repurposing: Primary screen for LAN-5 cells (AID 1347100)
Summary of the method: as §3

[11] = qHTS of pediatric cancer cell lines to identify multiple opportunities for drug repurposing: Primary screen for BT-12 cells (AID 1347101); further: nearly all actives have a fitted effect of over 25% in size
Summary of the method: as §3

[12] = qHTS of pediatric cancer cell lines to identify multiple opportunities for drug repurposing: Primary screen for Rh18 cells (AID 1347102); further: nearly all actives have a fitted effect of over 65% in size
Summary of the method: as §3

[13] = qHTS of pediatric cancer cell lines to identify multiple opportunities for drug repurposing: Primary screen for SK-N-SH cells (AID 1347098); further: nearly all actives have a fitted effect of over 65% in size
Summary of the method: as §3

[14] = qHTS of pediatric cancer cell lines to identify multiple opportunities for drug repurposing: Primary screen for DAOY cells (AID 1347090); further: nearly all actives have a fitted effect of over 55% in size
Summary of the method: as §1

Measured: Potency
Potency means the concentration at half of the fitted maximal effect.

CC(C)C(C)C=CC(C)C1CCC2C3=CC=C4CC(O)CCC4(C)C3CCC21C (stereo unspecified)
not listed: [13] | [14]
inactive: all other assays above

COc1cc2ncnc(Nc3ccc(F)c(Cl)c3)c2cc1OCCCN1CCOCC1
active: [1] 38 µM | [2] 1.71 µM and 8.41 µM | [3] 1.71 µM and 21.1 µM | [4] 1.91 µM and 26.6 µM | [5] 15.7 µM and 19.5 µM | [7] 42.9 µM | [8] 13.6 µM | [13] 17.5 µM and 27.3 µM | [9] 34 µM | [10] 6.05 µM | [11] 39.5 µM | [12] 34 µM

COCCCCC(=NOCCN)c1ccc(C(F)(F)F)cc1
active: [3] 23.5 µM | [4] 10.5 µM | [13] 24.1 µM
not listed: [6] | [8] | [11] | [14]
inactive: all other assays above

Cc1cccc(Nc2nc(-c3ccncc3)cs2)c1
inactive: [1] | [4] | [7] | [8] | [13] | [9] | [12]
active: [2] 16.6 µM

CCOC(=O)C1=C(N)Oc2ccc(Br)cc2C1C(C#N)C(=O)OCC (stereo unspecified)
active: [2] 7.43 µM | [6] 6.62 µM | [13] 24.1 µM | [9] 10.5 µM | [10] 16.6 µM | [12] 14.8 µM
inactive: [1] | [5] | [7] | [11]

N#Cc1ccc(NC(=O)Nc2ccccc2Br)c2n[nH]nc12
inactive: [1] | [14] | [7] | [12]
active: [3] 23.5 µM | [4] 26.4 µM | [10] 26.4 µM

NC(=O)c1cccc(-c2cc(Nc3ccc(OC(F)(F)F)cc3)ncn2)c1
inactive: [1] | [2] | [4] | [6] | [7] | [13] | [9] | [12]

CN1CCN(CCOc2cc(OC3CCOCC3)c3c(Nc4c(Cl)ccc5c4OCO5)ncnc3c2)CC1
active: [2] 9.35 µM | [3] 11.8 µM | [4] 11.8 µM | [5] 7.69 µM | [13] 13.6 µM | [10] 18.7 µM
inactive: [1]

CC(C)(C)Cn1c(N)nc2ccc(-c3[nH]c(C(C)(C)C)nc3-c3ccc(F)cc3)nc21
inactive: [6] | [7] | [8] | [10]
active: [1] 29.4 µM | [14] 23.5 µM | [3] 18.7 µM | [5] 24.3 µM | [9] 11.8 µM

CO[C@H]1C(=O)[C@]2(C)[C@@H](OC)C[C@H]3OC[C@@]3(OC(C)=O)[C@H]2[C@H](OC(=O)c2ccccc2)[C@]2(O)C[C@H](OC(=O)[C@H](O)[C@@H](NC(=O)OC(C)(C)C)c3ccccc3)C(C)=C1C2(C)C
inactive: [7] | [13] | [9]
active: [1] 1.47 µM | [3] 0.001 µM | [4] 29.6 µM | [8] 0.001 µM | [10] 0.001 µM

CN(C)Cc1ccc(-c2nc3cccc4c3n2CCNC4=O)cc1
inactive: [1] | [7] | [12]
active: [3] 11.8 µM | [4] 11.8 µM | [6] 16.6 µM | [13] 21.5 µM | [9] 23.5 µM

COc1ccc(Cc2ccc(NC(N)=O)cc2)cc1-c1cccc(Cl)c1
inactive: [1] | [6] | [7] | [11] | [12]
active: [4] 18.7 µM | [9] 16.6 µM

CC[C@]1(O)C[C@@H]2CN(CCc3c([nH]c4ccccc34)[C@@](C(=O)OC)(c3cc4c(cc3OC)N(C=O)[C@@H]3C45CCN4CC=C[C@](CC)([C@H]45)[C@@H](OC(C)=O)[C@]3(O)C(=O)OC)C2)C1 (stereo partly specified)
active: [3] 11.8 µM | [4] 20.9 µM
inactive: [1] | [7] | [8] | [10]

O=C(O)C(O)Cc1ccc(O)c(O)c1 (stereo unspecified)
inactive: [14] | [2] | [5] | [7] | [13] | [9] | [11] | [12]

C[C@H](NC(=O)c1sccc1OCc1ccc(Cl)cc1)c1ccccc1
inactive: [2] | [7] | [13] | [10] | [12]
active: [3] 23.5 µM | [4] 13.2 µM | [5] 27.3 µM | [9] 23.5 µM

CS(=O)(=O)N(Cc1ccco1)CC(O)Cn1c2ccccc2c2ccccc21 (stereo unspecified)
inactive: [14] | [5] | [6] | [7] | [13] | [10] | [12]

CCOC(CN1C(=O)[C@](CC(=O)Nc2ccc(C)cc2)(NC(=O)Nc2ccc(C)cc2)c2ccccc21)OCC
active: [3] 29.6 µM | [4] 11.8 µM | [9] 16.6 µM
inactive: [1] | [7] | [13] | [12]

COc1cccc2c1CCCC2CCCN1CCN(C2CCCCC2)CC1 (stereo unspecified)
inactive: [14] | [3] | [7]
active: [2] 18.7 µM | [4] 18.7 µM | [10] 26.4 µM

CO[C@H]1C[C@@H]2CC[C@@H](C)[C@@](O)(O2)C(=O)C(=O)N2CCCC[C@@H]2C(=O)O[C@H]([C@H](C)C[C@@H]2CC[C@H](OC(=O)C(C)(CO)CO)[C@H](OC)C2)CC(=O)[C@H](C)C=C(C)[C@@H](O)[C@@H](OC)C(=O)[C@H](C)C[C@H](C)C=CC=CC=C1C
active: [2] 11.8 µM | [5] 30.6 µM | [6] 9.35 µM | [8] 16.6 µM | [9] 23.5 µM | [10] 20.9 µM | [12] 29.6 µM
inactive: [13]

CC(C)(C)C(=O)Oc1ccc2c(c1)nc(NC(=O)c1cccc([N+](=O)[O-])c1)n2CCCO
active: [3] 11.8 µM | [4] 20.9 µM
inactive: [7] | [8] | [11] | [12]

CNC(=O)c1ccccc1Sc1ccc2c(C=Cc3ccccn3)n[nH]c2c1
active: [2] 2.96 µM | [4] 3.32 µM | [8] 14.8 µM | [9] 16.6 µM | [10] 0.743 µM | [11] 19.3 µM | [12] 14.8 µM
inactive: [7]

c1ccc2c(-c3cnn4cc(-c5ccc(N6CCNCC6)cc5)cnc34)ccnc2c1
inactive: [1] | [7]
active: [11] 27.3 µM

NC[C@@H]1O[C@@H](O[C@H]2[C@@H](O)[C@H](O[C@@H]3[C@@H](O)[C@@H](N)C[C@H](N)[C@H]3O[C@H]3O[C@H](CN)[C@@H](O)[C@@H](O)[C@H]3N)O[C@H]2CO)[C@H](N)[C@@H](O)[C@@H]1O
not listed: [1] | [14]
inactive: all other assays above

Oc1ccc(C2CCN(c3ccnc4ccccc34)CC2)cc1O
inactive: [8] | [12]
active: [6] 23.5 µM | [10] 18.7 µM | [11] 7.69 µM

C[C@]12CC[C@@H]3c4ccc(O)cc4C[C@@H](CCCCCCCCCS(=O)CCCC(F)(F)C(F)(F)F)[C@H]3[C@H]1CC[C@H]2O (stereo partly specified)
inactive: [14] | [2] | [3] | [6] | [7] | [13] | [9] | [10]

CC[C@@]1(O)C[C@H](O[C@H]2C[C@H](N(C)C)[C@H](O[C@H]3C[C@H](O)[C@H](O[C@H]4CCC(=O)[C@H](C)O4)[C@H](C)O3)[C@H](C)O2)c2c(cc3c(c2O)C(=O)c2c(O)cccc2C3=O)[C@@H]1C(=O)OC
active: [2] 0.372 µM | [3] 4.69 µM | [4] 18.7 µM | [5] 0.385 µM | [6] 0.526 µM | [8] 16.6 µM | [10] 2.35 µM
inactive: [7] | [12]

COc1ccc(C2CC(c3ccccc3)=NN2c2ccc(S(N)(=O)=O)cc2)cc1 (stereo unspecified)
inactive: [14] | [7] | [13] | [12]
active: [4] 18.7 µM | [5] 12.2 µM | [8] 16.6 µM | [11] 21.7 µM
